{"source": "PubChem BioAssay AID504333", "about": "(National Center for Advancing Translational Sciences (NCATS), 2011)", "note": "In all, about 360,000 compounds went through this assay and about 16,000 (4.4%) were called active. About 9% were inconclusive and are not listed. Only a selection was taken, and actives are over-represented in it overall. Values without a mark were called inactive. Calls follow the shape of the dose curve; as a rule, active = well fitted inhibition curve with a large enough effect; inconclusive = small, poorly fitted or top-dose-only effect; inactive = no such curve, though single readings can be large or run the other way."}
{"target": "Bromodomain adjacent to zinc finger domain protein 2B (Homo sapiens) (UniProt Q9UIF8)", "sequence (Q9UIF8 whole entry, looked up, the tested form may be a part)": "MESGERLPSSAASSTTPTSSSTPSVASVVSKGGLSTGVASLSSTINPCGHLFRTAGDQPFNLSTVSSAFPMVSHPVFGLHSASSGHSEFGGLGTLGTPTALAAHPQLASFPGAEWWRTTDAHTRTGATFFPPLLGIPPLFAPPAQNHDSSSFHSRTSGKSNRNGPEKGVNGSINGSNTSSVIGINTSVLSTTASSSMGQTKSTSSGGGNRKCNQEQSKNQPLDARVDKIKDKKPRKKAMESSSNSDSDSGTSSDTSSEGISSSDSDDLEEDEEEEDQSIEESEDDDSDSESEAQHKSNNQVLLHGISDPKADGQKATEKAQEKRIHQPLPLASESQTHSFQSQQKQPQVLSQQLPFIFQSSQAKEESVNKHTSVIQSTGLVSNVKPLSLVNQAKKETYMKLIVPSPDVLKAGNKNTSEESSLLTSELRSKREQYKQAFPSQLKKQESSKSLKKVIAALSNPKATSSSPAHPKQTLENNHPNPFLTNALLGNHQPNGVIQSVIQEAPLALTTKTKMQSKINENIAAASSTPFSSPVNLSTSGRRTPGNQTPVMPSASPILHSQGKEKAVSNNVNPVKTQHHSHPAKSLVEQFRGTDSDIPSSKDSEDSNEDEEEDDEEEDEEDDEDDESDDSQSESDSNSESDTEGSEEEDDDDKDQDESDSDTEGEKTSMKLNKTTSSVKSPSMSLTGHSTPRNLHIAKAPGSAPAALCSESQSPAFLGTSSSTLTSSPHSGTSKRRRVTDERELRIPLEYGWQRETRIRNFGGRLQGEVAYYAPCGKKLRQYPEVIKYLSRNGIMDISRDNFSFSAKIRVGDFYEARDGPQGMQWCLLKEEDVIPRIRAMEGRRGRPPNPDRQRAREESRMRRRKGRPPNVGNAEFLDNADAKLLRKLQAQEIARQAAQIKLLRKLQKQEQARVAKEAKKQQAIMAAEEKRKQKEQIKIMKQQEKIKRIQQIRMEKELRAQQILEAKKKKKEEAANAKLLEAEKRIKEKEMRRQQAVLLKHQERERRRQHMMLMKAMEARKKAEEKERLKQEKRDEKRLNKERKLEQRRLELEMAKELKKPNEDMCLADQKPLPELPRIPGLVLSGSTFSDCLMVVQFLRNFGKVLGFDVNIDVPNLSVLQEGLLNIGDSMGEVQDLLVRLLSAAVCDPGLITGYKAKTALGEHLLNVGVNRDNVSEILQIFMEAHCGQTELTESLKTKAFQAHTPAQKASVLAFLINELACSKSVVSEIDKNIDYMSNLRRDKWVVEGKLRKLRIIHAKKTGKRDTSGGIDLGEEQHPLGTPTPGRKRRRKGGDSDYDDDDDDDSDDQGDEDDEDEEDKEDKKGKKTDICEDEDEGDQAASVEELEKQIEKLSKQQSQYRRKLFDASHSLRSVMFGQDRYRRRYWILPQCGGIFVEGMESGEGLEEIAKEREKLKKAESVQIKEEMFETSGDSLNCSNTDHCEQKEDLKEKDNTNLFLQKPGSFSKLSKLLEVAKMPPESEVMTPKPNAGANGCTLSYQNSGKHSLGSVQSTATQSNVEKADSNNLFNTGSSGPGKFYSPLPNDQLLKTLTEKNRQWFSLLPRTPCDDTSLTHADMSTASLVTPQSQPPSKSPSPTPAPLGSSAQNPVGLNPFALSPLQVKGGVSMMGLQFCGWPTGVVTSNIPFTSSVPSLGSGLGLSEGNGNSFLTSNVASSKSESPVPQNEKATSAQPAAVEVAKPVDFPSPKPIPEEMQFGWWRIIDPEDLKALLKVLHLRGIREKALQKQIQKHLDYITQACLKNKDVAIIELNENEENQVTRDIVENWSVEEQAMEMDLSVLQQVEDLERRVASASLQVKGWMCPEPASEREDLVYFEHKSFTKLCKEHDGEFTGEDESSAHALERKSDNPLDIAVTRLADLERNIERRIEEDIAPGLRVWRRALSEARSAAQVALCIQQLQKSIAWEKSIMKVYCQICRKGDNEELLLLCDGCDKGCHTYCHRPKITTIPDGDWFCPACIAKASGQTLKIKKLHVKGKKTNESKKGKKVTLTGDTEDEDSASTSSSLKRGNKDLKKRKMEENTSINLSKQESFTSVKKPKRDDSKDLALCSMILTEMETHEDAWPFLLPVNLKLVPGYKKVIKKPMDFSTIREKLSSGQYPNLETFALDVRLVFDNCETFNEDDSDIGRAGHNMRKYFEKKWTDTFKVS", "experiment": "qHTS Assay for Inhibitors of BAZ2B; also: nearly all actives have a fitted effect of over 60% in size; also: potency is read from the fitted curve at half-maximal effect; as to activity change, negative = inhibition: % is scaled to controls: 0 for no effect and ±100 for the full control effect", "conditions": "AlphaScreen BAZ2B-H3K14Ac peptide displacement; series mostly up to 114 µM; activity change, negative = inhibition: at the top concentration", "outline": "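Complex of BAZ2B and biotin-H3K14Ac (50 nM apiece) forms over 30 min at RT, then faces library compounds up to 110 uM for another 30 min; AlphaScreen beads added, 20 min dark incubation, luminescence read.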"}
{"compound": "CCOc1ccc(C2C(C(=O)Nc3ccc(Cl)cc3)=C(C)Nc3nc(C(F)(F)F)nn32)cc1", "note": "(stereo not given)", "activity change, negative = inhibition": "-5.74%"}
{"compound": "CCn1c2ccccc2c2nnc(SCC(=O)O)nc21", "activity change, negative = inhibition": "-5.77%"}
{"compound": "Cc1ccc(Oc2ccc(N)cc2)cc1", "Potency": "31.6 µM (active)"}
{"compound": "CCOc1ccccc1N(C)C(=O)c1cc2c(s1)-c1ccccc1OC2", "activity change, negative = inhibition": "22%"}
{"compound": "N#Cc1c(Cl)nc(-c2cccnc2)nc1-c1ccccc1", "Potency": "70.8 µM (active)"}
{"compound": "COc1ccc(OC)c2[nH]c(=O)c(CCNC(=O)C(C)(C)C)cc12", "activity change, negative = inhibition": "3.16%"}
{"compound": "CCOC(=O)c1ccc(NC(=O)c2nc[nH]c2C(=O)NCc2ccccc2)cc1", "activity change, negative = inhibition": "3.08%"}
{"compound": "CC1=C(C(=O)OCc2ccc(C)cc2)C(c2c(Cl)cccc2Cl)CC(=O)N1", "note": "(stereo not given)", "activity change, negative = inhibition": "-0.666%"}
{"compound": "O=C(NCCNc1ccccc1[N+](=O)[O-])c1ccccc1F", "activity change, negative = inhibition": "8.95% [at 0.457 µM]"}
{"compound": "N#C/C(=C\\C1=C(N2CCOCC2)C(=C\\c2ccccc2)/CC1)C(=O)Nc1ccccc1F", "Potency": "2 µM (active)"}
{"compound": "CCc1nn(CC(=O)Nc2cc(C)cc(C)c2)c(=O)c2cc3sccc3n12", "activity change, negative = inhibition": "-3.37%"}
{"compound": "Cc1ccccc1S(=O)(=O)N1[C@@H](c2cccc(Cl)c2)C(C(=O)O)=CC[C@H]1c1ccc(Cl)cc1", "Potency": "79.4 µM (active)"}
{"compound": "Cn1c(C(=O)N2CCCC(C(=O)NCc3ccccc3)C2)cc2sccc21", "note": "(stereo not given)", "activity change, negative = inhibition": "-26%"}
{"compound": "CC(NC(=O)CCc1cn(Cc2ccccc2Cl)c2ccccc12)c1ccccc1", "note": "(stereo not given)", "activity change, negative = inhibition": "-5.03%"}
{"compound": "O=C(Nc1nc2c(s1)CCCC2)c1ccccc1F", "activity change, negative = inhibition": "-17.9%"}
{"compound": "Cc1ccc(S(=O)(=O)N2CCN(Cc3cccc(C)c3O)CC2)cc1", "activity change, negative = inhibition": "11.2%"}
{"compound": "COC(=O)c1ccccc1NC(=O)c1cc(-c2ccccc2O)no1", "activity change, negative = inhibition": "-17.4%"}
{"compound": "Cc1cc(NC(=O)CSc2nnc(-c3ccc(Cl)s3)o2)no1", "Potency": "39.8 µM (active)"}
{"compound": "O=C(Cc1ccc(F)cc1)N/N=C/c1ccc2c(c1)OCO2", "activity change, negative = inhibition": "3.35%"}
{"compound": "O=C(Nc1ccccc1)c1ccco1", "activity change, negative = inhibition": "6.6%"}
{"compound": "COc1cccc(Cn2c(SCc3ccc(C(=O)N4CCCCC4)cc3)nc3ccncc32)c1", "activity change, negative = inhibition": "-11.2%"}
{"compound": "CCOc1ccccc1NC(=O)Cn1nnc(C(=O)NCc2cccs2)c1N", "activity change, negative = inhibition": "-12.9%"}
{"compound": "COCCCn1c(SCC(=O)Nc2ccccc2)nnc1-c1ccncc1", "activity change, negative = inhibition": "2.13%"}
{"compound": "CCOc1ccc(S(=O)(=O)NCCCn2ccnc2)cc1NC(C)=O", "activity change, negative = inhibition": "-8.46%"}
{"compound": "CC(=O)NC(Cc1c[nH]c2ccccc12)C(=O)O", "note": "(stereo not given)", "activity change, negative = inhibition": "-15.6%"}
{"compound": "CC(CCCc1ccccc1)NC(=O)c1nn(-c2ccc(Cl)cc2)nc1CO", "note": "(stereo not given)", "activity change, negative = inhibition": "19.6%"}
{"compound": "NC1=NN(c2cccc(C(=O)O)c2)C(=O)C1", "activity change, negative = inhibition": "-32.4%"}
{"compound": "Cc1cccc(N2CCN(Cc3c(C)n(C)n(-c4ccccc4)c3=O)CC2)c1C", "activity change, negative = inhibition": "5.93%"}
{"compound": "O=C(Nc1nc(-c2cccnc2)cs1)c1ccccc1F", "activity change, negative = inhibition": "12.8%"}
{"compound": "Cc1ccccc1OCCSc1nc2ccc(NC(=O)c3ccco3)cc2s1", "activity change, negative = inhibition": "-18.8%"}
{"compound": "Cc1ccc(-c2nc(SCC(=O)Nc3ccccc3OC(F)F)c3c(C)c(C(=O)O)sc3n2)cc1", "Potency": "44.7 µM (active)"}
{"compound": "O=C(CSc1nccn1Cc1ccc(F)cc1)NCc1ccccc1", "activity change, negative = inhibition": "-22%"}
{"compound": "COc1cc(/C=N/NC(=O)c2ccoc2C)ccc1OCCN1CCCCC1", "activity change, negative = inhibition": "-8.24%"}
{"compound": "COc1ccc(NC(=O)CSc2nc(NS(=O)(=O)c3ccc(C)cc3)cc(=O)[nH]2)cc1", "Potency": "50.1 µM (active)"}
{"compound": "Cc1ccc(C(=O)N2c3ncnn3C3(CCCCC3)[C@@H]3CCCC[C@@H]32)cc1", "activity change, negative = inhibition": "-14.5%"}
{"compound": "COc1cccc(CNC(=O)c2ccc3c(c2)sc2nc(-c4cccc(OC)c4)cn23)c1", "activity change, negative = inhibition": "0.455%"}
{"compound": "CCCCc1nn2c(=O)cc(COC(=O)c3ccc(NC(=O)c4ccccc4C)cc3)nc2s1", "activity change, negative = inhibition": "-9.26%"}
{"compound": "CS(=O)(=O)c1ccc2c(c1)SC1=NC(=O)/C(=C/c3ccco3)C(=N)N12", "Potency": "50.1 µM (active)"}
{"compound": "CNC(=O)c1cccc2nc3ccccc3nc12", "Potency": "50.1 µM (active)"}
{"compound": "Cc1cccc(C2C3=C(CCCC3=O)N=C3c4ccccc4C(=O)C32)c1", "note": "(stereo not given)", "activity change, negative = inhibition": "-38.9%"}
{"compound": "CCOc1cc(-c2nnc(SCC(=O)NC3CCCCC3)nc2-c2ccc(OC)c(OCC)c2)ccc1OC", "Potency": "79.4 µM (active)"}
{"compound": "CCOC(=O)C1=C(C)NC(SC)=NC1c1ccccc1", "note": "(stereo not given)", "activity change, negative = inhibition": "2.29%"}
{"compound": "COc1ccc(Cl)cc1NC(=O)CSc1nc(=O)[nH]c2c1CCCC2", "activity change, negative = inhibition": "-6.06%"}
{"compound": "O=C(Nc1ccccc1)c1nnsc1S(=O)(=O)c1ccc(Cl)cc1", "Potency": "44.7 µM (active)"}
{"compound": "COc1cccc(N=C2SC(C(=O)Nc3cccc(Cl)c3)CC(=O)N2C)c1", "note": "(stereo not given)", "activity change, negative = inhibition": "0.78%"}
{"compound": "Cc1cc(C)cc(NC(c2nnc(-c3cccc(F)c3)o2)c2ccc(F)cc2Cl)c1", "note": "(stereo not given)", "activity change, negative = inhibition": "-23.2%"}
{"compound": "COc1cccc(/C=N/Nc2ccc(Cl)nn2)c1", "activity change, negative = inhibition": "-10.6%"}
{"compound": "CC1=C(C(=O)Nc2ccccc2Cl)C(c2cccs2)n2ncnc2N1", "note": "(stereo not given)", "activity change, negative = inhibition": "-4.03%"}
{"compound": "Cc1ccc(C)c(CNC(=O)c2cc3ccccn3n2)c1", "activity change, negative = inhibition": "0.834%"}
{"compound": "Clc1ccc(Nc2nc(-c3cccs3)cs2)nc1", "activity change, negative = inhibition": "-33.2%"}
{"compound": "Cc1ccc(C2C3=C(Nc4[nH]n(-c5ccccc5)c(=O)c42)c2ccccc2C3=O)cc1", "note": "(stereo not given)", "Potency": "35.5 µM (active)"}
{"compound": "Cc1cccc(N2CCN(S(=O)(=O)c3ccc4[nH]c5c(c4c3)CCCCC5)CC2)c1C", "activity change, negative = inhibition": "-8.85% [at 57.1 µM]"}
{"compound": "Cc1nn(C(C)C(=O)NCCC2=CCCCC2)c(=O)c2nn(-c3ccccc3)c(C)c12", "note": "(stereo not given)", "activity change, negative = inhibition": "-18.5%"}
{"compound": "CCc1nc2ccc(C(=O)N3CCN(c4cc(Cl)ccc4C)CC3)cc2nc1CC", "activity change, negative = inhibition": "-3.97%"}
{"compound": "CCOc1ccc(C(=O)N2CCN(CCc3ccccn3)CC2)cc1", "activity change, negative = inhibition": "-16.1%"}
{"compound": "CCN(CC)c1ccc(NC(=O)Cn2nc3c(cc2=O)CCCC3)c(C)c1", "activity change, negative = inhibition": "-1.37%"}
{"compound": "Cc1ccc(Nc2nc(C)cc(C)c2C(N)=O)cc1", "activity change, negative = inhibition": "1.28%"}
{"compound": "Cc1ccc(CNC(=O)Cn2c(=O)ccc3cc(S(=O)(=O)N4CCCC4)ccc32)cc1", "activity change, negative = inhibition": "1.64%"}
{"compound": "CCOC(=O)c1ccc(CN(Cc2ccccc2)S(=O)(=O)c2ccc(Cl)cc2)cc1", "activity change, negative = inhibition": "47.5%"}
{"compound": "COc1ccccc1NC(=O)CSc1oc(-c2ccco2)nc1S(=O)(=O)c1ccc(Br)cc1", "activity change, negative = inhibition": "-18.6%"}
{"compound": "COc1cnc(-c2ccccn2)nc1Oc1ccc(C(C)(C)C)cc1", "Potency": "22.4 µM (active)"}
{"compound": "COc1ccccc1C1=Nc2cccc3cccc(c23)N1", "Potency": "39.8 µM (active)"}
{"compound": "Cc1ccc(NC(=O)c2nc[nH]c2C(=O)N[C@@H](CCCCNC(=O)OC(C)(C)C)C(=O)OC(C)(C)C)cc1", "activity change, negative = inhibition": "4.5%"}
{"compound": "Cc1nn(-c2ccc(N3CCCCC3)nn2)c(C)c1CCC(=O)NCc1ccc(F)cc1", "Potency": "79.4 µM (active)"}
{"compound": "C#CCOCCOCCOCCNc1nc(N2CCN(C(=O)CCCCCCCCCCNC(=O)Cn3cc(CCCCCN)nn3)CC2)nc(N2CCN(C(=O)CCCCCCCCCCNC(=O)[C@H](CO)n3cc(CCCSC)nn3)CC2)n1", "Potency": "50.1 µM (active)"}
{"compound": "COc1ccc(SCc2cc(=O)c3ccc(C)c(C)c3[nH]2)cc1", "activity change, negative = inhibition": "8.96%"}
{"compound": "O=C1c2ccccc2NC(c2ccc(-c3cccc(Cl)c3)o2)N1O", "note": "(stereo not given)", "activity change, negative = inhibition": "-7.95%"}
{"compound": "COc1cc(OC)cc(C(=O)NCCc2csc3nc(-c4ccccc4F)nn23)c1", "activity change, negative = inhibition": "-3.6%"}
{"compound": "CC(C)(c1ccccc1)c1ccc(OCCN)cc1", "activity change, negative = inhibition": "-0.871%"}
{"compound": "CCOC(=O)c1ccc(NC(=O)c2c(NCc3cccc(OC)c3)sc3c2CCC3)cc1", "activity change, negative = inhibition": "3.03%"}
{"compound": "COC(=O)c1ccc2c(c1)N(CC(=O)Nc1ccc(C)c(C)c1)C(=O)c1ccccc1S2", "activity change, negative = inhibition": "-1.49%"}
{"compound": "O=C(O)CCC(=O)NCc1ccc2[nH]c3c(c2c1)CCCC3", "activity change, negative = inhibition": "-1.26%"}
{"compound": "Oc1ccc(/C=N/N(Cc2ccccc2)c2ccccc2)cc1", "Potency": "39.8 µM (active)"}
{"compound": "CCOC(=O)c1scc(-c2ccc(C)cc2)c1S(=O)(=O)Nc1cc(C)ccc1C", "activity change, negative = inhibition": "-8.58%"}
{"compound": "COc1ccc(-c2nc3scc(CCNS(=O)(=O)c4cc(F)ccc4OC)n3n2)cc1OC", "activity change, negative = inhibition": "-14.6%"}
